Assay [1] can be described thus: NCI Yeast Anticancer Drug Screen. Data for the rad50 strain (AID 155).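 Further: 0% = growth of vehicle-only cultures of the same strain.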 To be noted: S. cerevisiae rad50 strain growth inhibition, stronger effect = higher value; at 50.0 µM unless noted. The method in brief: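 A DNA repair-deficient yeast mutant serves as the test organism; compound-induced growth inhibition is calculated against vehicle-treated cells.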
The nature of assay [2]: NCI Yeast Anticancer Drug Screen. Data for the mec2-1 strain (AID 157). To be noted: S. cerevisiae mec2-1 strain, stronger effect = higher value; at 50.0 µM unless noted. The method in brief: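 Compounds were applied to mec2-1 yeast cells. Their growth was then compared with that of vehicle-treated cultures to give growth inhibition.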
Assay [3] in a line: NCI Yeast Anticancer Drug Screen. Data for the sgs1 mgt1 strain (AID 161).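 Further: 0% = growth of cultures given vehicle only.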 To be noted: S. cerevisiae sgs1 mgt1 strain, stronger effect = higher value; at 50.0 µM unless noted. A digest of the protocol: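 Yeast cells carrying a defined DNA-repair defect were exposed to test compounds. Growth inhibition was measured relative to vehicle-treated controls.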
A short description of assay [4]: NCI Yeast Anticancer Drug Screen. Data for the cln2 rad14 strain (AID 165).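 Further: 0% = growth equal to vehicle treated cultures.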 The following applies: S. cerevisiae cln2 rad14 strain, stronger effect = higher value; at 50.0 µM unless noted. The method in brief:
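Strain: cln2 rad14 yeast, altered in cell cycle control and DNA damage repair. Read-out: growth inhibition vs vehicle.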

Assay [5] in a line: NCI Yeast Anticancer Drug Screen. Data for the bub3 strain (AID 167). To be noted: S. cerevisiae bub3 mutant strain, stronger effect = higher value; at 50.0 µM unless noted. A digest of the protocol:
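Inhibition values come from growth of compound-treated mutant yeast normalised to vehicle-treated controls.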

A short description of assay [6]: NCI Yeast Anticancer Drug Screen. Data for the mlh1 rad18 strain (AID 175). To be noted: S. cerevisiae mlh1 rad18 strain growth inhibition, stronger effect = higher value; at 50.0 µM unless noted. A digest of the protocol:
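A repair-deficient yeast strain is exposed to test compound, and growth is scored relative to vehicle-treated controls.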

Values joined by “and” are separate entries in the source; they are usually repeats but may differ in a detail not shown here. Equal values may be shown once. About 79,000 compounds went through this panel and 15% of them were active in at least one assay; those are over-represented in the sample as a whole. Values without a mark were called inactive. Active and inactive are the calls of the source. No stated cut-off is given here; in the data, active means growth inhibition above about 70%; inactive means the rest.

On to `O=C1c2ccccc2C(=O)N1c1ccc(Cc2ccc(N3C(=O)c4ccccc4C3=O)cc2)cc1`, for which the growth inhibition is -11.7% in assay [1]; 10.1% in assay [2]; -2.6% in assay [3]; 42.9% in assay [4]; -0.2% in assay [5]; 14.7% in assay [6].
`COc1ccc(/C(C)=N/N=C\c2cc(OC)c(OC)c(OC)c2)cc1`: the growth inhibition is 6.95% in assay [1]; 3.15% in assay [2]; -10.8% in assay [3]; 14.8% in assay [4]; 83.2% (active) in assay [5]; 8.2% in assay [6].
Consider `CC(C)OC(=S)SC1CCCCC1=O` (centres undefined), for which the growth inhibition was -0.45% in assay [1]; -8.1% in assay [2]; -4.35% in assay [3]; -66.2% in assay [4]; -6.2% in assay [5]; -8.25% in assay [6].
Take `CCOC(=O)C1SC(=Nc2ccccc2)N=C1C` (centres undefined): the growth inhibition in assay [1] is 11.3%; in assay [2], -11.7%; in assay [3], 28.1%; in assay [4], -4.15%; in assay [5] it was -19.6%; in assay [6], -4.5%.
`COc1ccc(COC(=O)Nc2ccccc2F)c(OC)c1OC`: the growth inhibition in assay [1] was 3.15%; in assay [2], -9.55%; in assay [3], 30.7%; in assay [4] it was -3.55%; in assay [5], 26.6%; in assay [6], 16.7%.
For the molecule `CN(CCO)CCCC1COc2ccccc2O1` (centres undefined), the growth inhibition in assay [1] was -31.6%; in assay [2] it was -39.1%; in assay [3], -21.1%; in assay [4], 6.5%; in assay [5], -8.65%; in assay [6], -8.35%.
On to `Cc1ccc([N+](=O)[O-])cc1NC(=O)Oc1ccc(Cl)cc1Cl`, for which the growth inhibition in assay [1] was -5%; in assay [2] it was 8.55%; in assay [3], -10.9%; in assay [4], 1%; in assay [5], 2.5%; in assay [6] it was -13.3%.
As to `O=C(NC12CC3CC(CC(C3)C1)C2)C(=O)c1c[nH]c2ccc(Cl)cc12`, the growth inhibition is -9.15% in assay [1]; -10.6% in assay [2]; -4.1% in assay [3]; 21.8% in assay [4]; 8.5% in assay [5]; -9.15% in assay [6].
As to `COC1OCC(N=[N+]=[N-])C(OS(C)(=O)=O)C1OS(C)(=O)=O` (centres undefined), the growth inhibition was -1.65% in assay [1]; -4.3% in assay [2]; 6.85% in assay [3]; -6.75% in assay [4]; -16.4% in assay [5]; -34.5% in assay [6].
Consider `CCN(CC)OC(=O)/C=C/c1ccccc1`, for which the growth inhibition in assay [1] is 2.05%; in assay [2], 5.5%; in assay [3], -10.3%; in assay [4], 20.2%; in assay [5] it was -3.3%; in assay [6], -4.45%.
In the case of `C=C1C(=O)OC2CC(C)C(/C=C/C(C)=O)=CCC12` (centres undefined), the growth inhibition in assay [1] is -7.45%; in assay [2], -7.6%; in assay [3] it was -19.9%; in assay [4], -12.5%; in assay [5] it was -43%; in assay [6] it was -99.8%.
With `N/N=C1\CC2C3CC4(OCCO4)C4C3CC2C14` (centres undefined), the growth inhibition was 1.6% in assay [1]; -4.7% in assay [2]; 1.75% in assay [3]; 6.55% in assay [4]; -7.6% in assay [5]; 0.15% in assay [6].
`CS1(C)=Nc2c([N+](=O)[O-])cc([N+](=O)[O-])cc2S(=O)(=O)N=1`: the growth inhibition is -9.9% in assay [1]; -12.1% in assay [2]; -1.3% in assay [3]; -15.9% in assay [4]; -5% in assay [5]; 6.55% in assay [6].
In the case of `Cc1ccc(C(=O)c2ccc([N+](=O)[O-])cc2)cc1`, the growth inhibition in assay [1] was -21.1%; in assay [2], -20.4%; in assay [3], -34.5%; in assay [4], -50%; in assay [5], 8.3%; in assay [6], -41.1%.
`COc1ccc(-c2nc(N)c3ncn(C4OC(CO)C(O)C4O)c3n2)cc1` (centres undefined): the growth inhibition in assay [1] was -13.2%; in assay [2] it was -23.9%; in assay [3], -7.15%; in assay [4] it was -12.2%; in assay [5] it was -27.1%; in assay [6], 15.4%.
For the molecule `O=C1NC(N/N=C\C(O)C(O)C(O)CO)=N/C1=C/c1ccccc1` (centres undefined), the growth inhibition was 16.4% and 33.9% in assay [1]; 18.7% and 29.6% in assay [2]; 3.75% and 32.5% in assay [3]; 16.8% and 16.1% in assay [4]; 12.2% and 32.3% in assay [5]; -9.35% and -5.7% in assay [6].
On to `Cc1ccc(-c2c(C#N)c(O)n(NS(=O)(=O)c3ccccc3)c(=O)c2C#N)cc1`, for which the growth inhibition is 4.45% in assay [1]; 6.4% in assay [2]; -30.4% in assay [3]; 0.8% in assay [4]; -14.3% in assay [5]; -11.7% in assay [6].
`C[Si](C)(CCl)N([Si](C)(C)CCl)[Si](C)(C)CCl`: the growth inhibition was 13.1% in assay [1]; 8.55% in assay [2]; 0.7% in assay [3]; -19.7% in assay [4]; -2.6% in assay [5]; -10.1% in assay [6].
Take `CC(Cl)S(=O)(=O)c1ccccc1` (centres undefined): the growth inhibition in assay [1] is 7.45%; in assay [2], -4.05%; in assay [3] it was -17.9%; in assay [4], -42.5%; in assay [5], 8.35%; in assay [6], -14.3%.

These data come from PubChem BioAssay (NCI).
